# Source: PubChem
# Shh pathway inh: Sonic Hedgehog pathway inhibition. Shh-LIGHT2 Gli-luciferase reporter, 30 h. inhibition, % (test concentration not listed). 22,000 compounds, 2.1% hits. AID 2313;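 active = mean inhibition across valid replicates above about 65%, limit read from the data; inconclusive = mean under the limit, yet half or more replicates past it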;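 also: pathway switched on by Shh-conditioned medium diluted 1 in 25 in low serum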
# MITF inh: inhibitors of MITF | TRPM1 promoter luciferase, luminescence, 24 h | inhibition, % (no concentration beside the values) | 37,000 compounds, 0.28% hits | AID 2240; in the data active = inhibition above about 85%; inconclusive = no clear call, values can overlap the other calls; inactive = below about 68%;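 also: human melanocyte line stably carrying TRPM1 promoter luciferase reporter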
# YB-1 expression: YB-1 expression inhibition | AID 434959 | 30,000 compounds, 0.37% hits | U2OS, qRT-PCR YB-1 vs CDIP delta delta Cp, 16 h; hits give high values; zero = DMSO, each unit about twofold | delta delta Cp (YB-1 minus CDIP) (no concentration beside the values);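 active = delta delta Cp rounded down to an integer at or above 3, about 3 SD of DMSO wells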;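 also: higher means less YB-1 transcript or more CDIP transcript relative to DMSO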
# Active calls of the source: *; ? = inconclusive; nt = not tested or not shown. The entries come from a sample that favours hits as a whole.
SMILES,Shh pathway inh,MITF inh,YB-1 expression
Cc1nc(SCC(=O)O)c2c3c(sc2n1)CCCC3,-6,-1,-0.31
NNC(=O)c1cc2c(s1)-c1ccccc1CC2,-64,-5,0.4
O/N=C/c1c(F)cccc1F,-20,-20,0.3
c1nncn1N=C1CCCCC1,-9,11,-0.38
CCN(CC(=O)O)S(=O)(=O)c1ccc(OC)cc1,nt,-7,nt
Cc1ccc(NC(=O)CSc2nc(-c3ccccc3)c(-c3ccccc3)[nH]2)c(C)c1,nt,11,nt
O=C(C/C(=C1/CCc2ccccc2C1=O)c1ccccc1)c1ccccc1,103*,50,-0.68
C[C@@H]1O[C@@H](O[C@@H]2[C@@H](O)[C@H](O[C@@H]3[C@@H](O)[C@@H](O)[C@H](O[C@H]4[C@H](OC(=O)[C@]56CCC(C)(C)C[C@H]5C5=CCC7[C@@]8(C)C[C@H](O)[C@H](O[C@@H]9O[C@H](C(=O)O)[C@@H](O)[C@H](O)[C@H]9O)[C@@](C)(CO)C8[C@H](O)C[C@@]7(C)[C@]5(C)C[C@H]6O)OC[C@H](O)[C@@H]4O)O[C@H]3C)OC[C@H]2O)[C@H](O)[C@H](O)[C@H]1O (stereo not given in full),-3,1,-0.35
CCOC(=O)Cn1c(C)c(Sc2ccccc2)c2ccccc21,nt,7,-1.1
COc1ccc(NC(=O)c2ccc3c(=O)n(Cc4ccco4)c(=S)[nH]c3c2)cc1OC,77*,5,-0.093
O=C(Nc1ccccc1)C(F)(F)F,-13,-11,-0.14
Cc1ccc(S(=O)(=O)N(C)C[C@H]2Oc3c(NC(=O)c4ccc(-c5nccs5)cc4)cccc3C(=O)N([C@@H](C)CO)C[C@H]2C)cc1,1,13,0.34
OCCOCCN1CCN(C(c2ccccc2)c2ccc(Cl)cc2)CC1 (stereo not given),23,13,0.44
C[C@H](CO)N1C[C@H](C)[C@H](CN(C)C(=O)Nc2ccccc2)Oc2ccc(NC(=O)Cc3ccccc3)cc2CC1=O,23,-3,4.6*
CC1(C)Cc2c(sc(NC(=O)C(c3ccccc3)c3ccccc3)c2C#N)CO1,20,-5,0.092
C[C@H]1CN([C@@H](C)CO)C(=O)c2cccc(NC(=O)c3ccc(-c4nccs4)cc3)c2O[C@H]1CN(C)S(=O)(=O)c1ccc(Cl)cc1,93*,-16,0.25
O=C(N/N=C\c1cccc(O)c1O)c1ccccc1O,nt,nt,0.58
O=C(O)C(Cc1ccsc1)c1ccccc1 (stereo not given),nt,-6,-0.066
COc1ccc(SC(=O)c2cc(C)n(Cc3c(Cl)cccc3Cl)n2)cc1,25,6,-0.08
C[C@@H]1CCCCO[C@@H](CN(C)C(=O)Nc2ccccc2)[C@@H](C)CN([C@H](C)CO)C(=O)c2cc(NC(=O)c3ccncc3)ccc2O1,nt,2,0.27
O=C1NC(=O)C2(COC(c3ccccc3)OC2)S1 (stereo not given),-33,-7,-0.6
CNC(=O)c1ccc2nc(N)sc2c1,-27,-7,-0.15
CC(C)c1ccc(C2C(C#N)=C(N)C(C#N)(C#N)C3=CCN(C)CC32)cc1 (stereo not given),74*,14,-0.74
Cc1ccc(S(=O)(=O)c2ccc(C)cc2)cc1,7,5,0.26
Clc1ccc(CO/N=C(\Cn2ccnc2)c2ccc(Cl)cc2Cl)c(Cl)c1,104*,93*,-0.56
SMILES,Shh pathway inh,MITF inh,YB-1 expression
O=S(=O)(Nc1nc2ccccc2nc1Nc1ccccc1F)c1ccc(Cl)cc1,98*,34,0.24
C[C@@H]1CN([C@H](C)CO)C(=O)Cc2cc(NC(=O)Nc3ccccc3)ccc2O[C@H]1CN(C)Cc1ccc2c(c1)OCO2,-48,-7,-0.046
C[C@H](CO)N1C[C@H](C)[C@H](CN(C)CC2CCCCC2)Oc2ccc(NC(=O)CCCN(C)C)cc2C1=O,nt,-5,18*
N#CC(C#N)=C(Nc1ccc(Br)cc1)SCc1ccc(F)cc1,109*,73,0.32
CCN(CC)S(=O)(=O)c1ccc(Cl)c(C(=O)Oc2ccc(C)c(C)c2)c1,-31,1,9.1*
COc1ccc(CN(C)C[C@H]2OCCCC[C@@H](C)Oc3ccc(NS(=O)(=O)c4ccc(C)cc4)cc3C(=O)N([C@H](C)CO)C[C@@H]2C)cc1,65*,1,-0.65
S=C(CC(=S)N1CCOCC1)N1CCOCC1,4,4,-0.1
C/C=C(/C)C(=O)O[C@H]1C=C(CO)C(=O)[C@H](OC(=O)/C(C)=C/CO)[C@H]1C(C)C,46,106*,0.092
Cc1cc(OCc2ccc(Br)cc2)nc(-c2ccccc2O)n1,-1,-11,-0.1
O=S(=O)(CCSc1ccccc1)c1ccccc1,-22,-14,0.24
C=CCn1c(=O)c2c(C)c(C)sc2n2c(Nc3ccc(C(=O)OCC)cc3)nnc12,23,0,-0.15
Cc1cc(C(=O)Nc2cccc3c2O[C@H](CN(C)S(=O)(=O)c2cccs2)[C@H](C)CN([C@@H](C)CO)C3=O)n(C)n1,49,-9,20*
